In the library only some 4.2% were active in any assay of this set; here they are far more common.
SW480 rerep: induces DNA re-replication in SW480 colon adenocarcinoma cells; 340,000 compounds, 1.8% hits; Potency, µM (titrated, usually from 46.1 µM), for the others: at the highest dose re-replication activation, usual class: activators; AID 624297; SW480 DNA re-replication, Hoechst DNA content imaging, 48 h; note: % of control where 0% means no effect; nearly all actives have a fitted effect of over 55% in size
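250 cells/well; 23 nL cpd via pin tool; 48 hr, 37 C, 5% CO2; Hoechst 40 min; imager read of total nuclear intensity, ex 405/em 500-530 nm.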
Mito fusion act: inhibitors of mitochondrial division or activators of mitochondrial fusion | 320,000 compounds, 0.23% hits | Potency, µM (highest dose often 46.1 µM), for inactives: top-dose growth rescue (activation), actives largely listed as activators | S. cerevisiae fusion-defective mutant growth rescue, CellTiterGlo 48 h; note: % of control where 0% means no effect; nearly all actives have a fitted effect of over 45% in size
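Yeast fusion mutant, YPEG (non-fermentable carbon), compound, 48 h at 37C non-permissive; CellTiterGlo added, 10 min RT, luminescence read. Rescued growth = division inhibition.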
MCF10A rerep: inducers of DNA re-replication in MCF 10A breast cells. MCF 10A DNA re-replication, Hoechst nuclear intensity, 48 h. Potency, µM (doses to about 46.1 µM), without a hit: top-dose activity, positive = re-replication, most hits filed as activators. 350,000 compounds, 2.9% hits. AID 624296; note: % of control where 0% means no effect; nearly all actives have a fitted effect of over 50% in size
AT treatment: potential ataxia-telangiectasia treatment; F2112 A-T fibroblasts, KAP-1 phosphorylation AlphaLISA; neocarzinostatin DNA damage 30 min before lysis; Potency, µM (series often up to 57.5 µM), without a hit: at the highest dose activation, most hits filed as activators; 320,000 compounds, 0.19% hits; AID 485349; note: % of control where 0% means no effect; nearly all actives have a fitted effect of over 45% in size
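hTERT-immortalized A-T patient fibroblasts (F2112), 500 cells/well in OPTI-MEM, 1% FBS, got compounds for 60 min, then NCS for 30 min at 37C. Lysates were then assayed for phospho-KAP-1 by AlphaLISA (anti-pKAP1 donor, anti-KAP1 acceptor beads), 6 hr at 25C.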
a7 integrin act: integrin-mediated muscular dystrophy alleviation activation; 350,000 compounds, 0.064% hits; alpha7betagal myoblasts, beta-gal FDG fluorescence, 48 h; Potency, µM (top dose mostly 38.3 µM), for inactives: at the top dose activation, hits mostly activators;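 note: 100% = response of the positive control SU9516; nearly all actives have a fitted effect of over 60% in size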
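alpha7betagal+/- myoblasts (passage 13, 250/well) treated 48 h at 37C with compounds at 1:260 dilution of DMSO stock. Lysed, then beta-galactosidase activity read as FDG fluorescence (ex 480/em 540) after 30 min, with pre-read for autofluorescence.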
* marks the source's active call; other numbers are inactive results; u = inconclusive; x = no result given; ! = not active in a repeat; [ ] = remark or other dose. Calls come from the whole dose curve; as a rule, active = well fitted activation curve with a large enough effect; inconclusive = small, poorly fitted or top-dose-only effect; inactive = no such curve, though single readings can be large or run the other way. Potency is the fitted concentration of half-maximal effect.

SMILES	SW480 rerep	Mito fusion act	MCF10A rerep	AT treatment	a7 integrin act
CCCCCOc1ccc(Br)cc1/C(C)=N/NC1=NCCN1	3.3µM*	0%	3.3µM*	x	-51%
C=C(C)COc1ccc(-c2[nH]ncc2-c2ccccc2OC)c(O)c1	u	17%	15µM*	26%	-27%
CC(C)c1ccc(O)c(NC(=O)c2ncn[nH]2)c1	-3%	0%	-2%	-1%	-4%
O=C(N/N=C/c1cc(Cl)ccc1O)c1ccc(Br)cc1	1.6µM*	-3%	14%	-4%	1%
CCCOc1ccc(/C=C/C(=O)Nc2ccc([N+](=O)[O-])cc2)cc1	3%	-5%	15µM*	0%	-14%
Cc1cc2c(c(/C=C/C(=O)c3ccccc3)c1)OC1(C=C2)Oc2ccccc2C(=O)N1C (stereo not drawn)	3.7µM*	-3%	5.6µM*	7%	0%
COc1nc(Nc2nc3ccccc3c(=O)[nH]2)nc2ccc(C)cc12	4.6µM*	8%	u	14%	-49%
CC1=C(C(=O)Nc2cc(C(=O)NCc3ccccc3)ccc2C)SCCO1	x	x	x	x	6%
Cc1cccc(C(=O)N2[C@@H](C(C)C)COc3cc(Br)ccc3S2(=O)=O)c1	2%	x	8.2µM*	x	0%
Cc1cc(-c2nn(-c3ccccc3)cc2/C=C2\SC(N)=NC2=O)ccc1OC(C)C	u	1%	4.1µM*	-2%	-17%
Cn1cnc([N+](=O)[O-])c1Sc1nc(N)nc2c1ncn2C1OC(CO)C(O)C1O (stereo not drawn)	5.8µM*	x	2.1µM*	x	3%
CCN(CC)CCOc1ccc(/C(=C(/Cl)c2ccccc2)c2ccccc2)cc1	-6%	-21%	4.1µM*!	-5%	x
C=CCn1c(SCc2csc(C)n2)nc2sc3c(c2c1=O)CCCCC3	10%	21%	u	2%	-41%
COc1ccccc1-c1nc2cc3ccccc3cc2nc1-c1ccccc1OC	9.2µM*	1%	u	0%	-14%
CC(=O)Nc1ccc(S(=O)(=O)NC(C)C(=O)OCC(=O)Nc2ccc(F)cc2Cl)cc1 (stereo not drawn)	x	x	x	x	-11%
Cc1cc(C(=O)CN2C(=O)C(=O)N(Cc3ccco3)C2=O)c(C)n1CCc1ccccc1	u	14%	4.6µM*	-8%	-21%
CCC(C(=O)Nc1ccccc1F)n1nc(C)c2c(C)n(-c3ccccc3)nc2c1=O (stereo not drawn)	29µM*	u	4%	-4%	u
NS(=O)(=O)c1ccc(N/N=C2/CCCCC2C2CCCCC2)c([N+](=O)[O-])c1 (stereo not drawn)	u	-24%	12µM*	-8%	-62%
CC1=CC(C)(C)Nc2ccc(Cc3ccc4c(c3)C(C)=CC(C)(C)N4)cc21	1%	-41%	29µM*	0%	-5%
COC(=O)c1cc(Cl)c(NC(=O)/C=C/c2ccc(Cl)cc2)cc1OC	u	-2%	u	-3%	2%[7.66 µM]
Cc1ccc(S(=O)(=O)NCC(=O)OCC(=O)N2CCN(C(=O)c3ccco3)CC2)cc1C	-2%	4%	-1%	-1%	5%
O=C(N/N=C/c1c[nH]c2ccccc12)C1COc2ccccc2O1 (stereo not drawn)	u	-2%	21µM*	1%	10%
Cc1nc2ccccc2c(=O)n1NCc1cc(Br)cs1	u	14%	23µM*	-6%	6%
C[C@]12C=CC(=O)C=C1CCC1C2CC[C@@]2(C)C1CCC21OCCO1 (stereo partly drawn)	-2%	x	u	0%	-59%
O=C(NN1C(=O)/C(=C/c2ccc(O)cc2)SC1=S)c1cccc(O)c1	-11%	2%	-6%	4%	-13%
Cc1c(NC(=O)C(C)OC(=O)C23CC4CC(CC(Br)(C4)C2)C3)c(=O)n(-c2ccccc2)n1C (stereo not drawn)	-32%	4%	1.5µM*	1%	0%
CN1/C(=C/C2CC(=O)N(c3cccc4ccccc34)C2=O)C(C)(C)c2ccccc21 (stereo not drawn)	18µM*	4%	u	-1%	-12%
CCn1c2ccccc2c2cc(NS(=O)(=O)c3ccc(C)cc3)ccc21	u	11%	18µM*	-1%	11%
